# Source: PubChem BioAssay (Tox21)
# Unmarked numbers belong to inactive results. Records with an inconclusive call do not appear. Entries that show only a call come without a potency. Calls of active or inactive are those of the source. Unless noted, calls follow the shape of the dose curve; as a rule, active = well fitted curve in the direction sought with a large enough effect in the repeat runs; inconclusive = weak or mixed curves; inactive = no such curve, though single readings can be large; an effect the other way counts as inactive or inconclusive.
# How the values were obtained:
# [1] = Caspase-3/7 induction in HepG2 cells by small molecules, qHTS assay (AID 1346978); also: nearly all actives have a fitted effect of over 15% in size; also: potency is read from the fitted curve at half-maximal effect
# Summary of the method: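 Wild-type HepG2 cells, 2,000/well, settled 5 hr at 37 C and 5% CO2, then compound-treated for 17 hr; caspase-3/7 activity read by luminescent Caspase-Glo 3/7 after 30 min at room temperature.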
# [2] = Caspase-3/7 induction in CHO-K1 cells by small molecules, qHTS cell viability counter screen (AID 1346979); also: nearly all actives have a fitted effect of over 35% in size; also: potency is read from the fitted curve at half-maximal effect
# Summary of the method: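 In the same wells as the caspase read, viability of compound-treated wild-type CHO-K1 cells was assessed using CellTiter-Fluor, added after 16hr at 37C and measured by fluorescence following 1hr further incubation.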
# [3] = Caspase-3/7 induction in CHO-K1 cells by small molecules, qHTS assay (AID 1346980); also: nearly all actives have a fitted effect of over 15% in size; also: potency is read from the fitted curve at half-maximal effect
# Summary of the method: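 Wild-type CHO-K1 cells exposed to compounds for 17hr at 37 C, 5% CO2. Caspase-3/7 activity then measured by Caspase-Glo 3/7 luminescence after 30min at room temperature.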
# [4] = Caspase-3/7 induction in HepG2 cells by small molecules, qHTS cell viability counter screen (AID 1346981); also: nearly all actives have a fitted effect of over 30% in size; also: potency is read from the fitted curve at half-maximal effect
# Summary of the method: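 Wild-type HepG2 cells, 2,000/well, settled 5 hr at 37 C, 5% CO2 before compound addition. Viability read by CellTiter-Fluor fluorescence, reagent added after 16 hr compound exposure, then 1 hr at 37C, in the same wells as the caspase read.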
# [5] = target: Nuclear receptor subfamily 1 group I member 2 (Homo sapiens) (UniProt O75469); test: Human pregnane X receptor (PXR) small molecule agonists, qHTS assay (AID 1346982); also: nearly all actives have a fitted effect of over 35% in size; also: potency is read from the fitted curve at half-maximal effect
# Summary of the method: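 PXR-Luc HepG2 reporter cells (CYP3A4-driven luciferase) in 5% charcoal-stripped FBS medium, plated 5 h before compound addition, then treated 24 h at 37C. Luciferase read by ONE-Glo luminescence after 30 min at room temperature.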
# [6] = target: Acetylcholinesterase (Homo sapiens) (UniProt P22303); test: Acetylcholinesterase (AChE) small molecule antagonists: colormetric cell-based qHTS assay (AID 1347395; calls by dose curve; also: nearly all actives have a fitted effect of over 30% in size)
# Summary of the method: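 Endogenous AChE of human neuroblastoma SH-SY5Y cells was measured with an Ellman-type DTNB/acetylthiocholine mix. Compound pretreatment lasted 30 min at 37 C; substrate reaction ran 90 min at 37 C.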
# [7] = target: Acetylcholinesterase (Homo sapiens) (UniProt P22303); test: Acetylcholinesterase (AChE) small molecule antagonists: enzyme-based qHTS assay (AID 1347397; calls by dose curve; also: nearly all actives have a fitted effect of over 55% in size); details: Potency: AChE enzyme activity inhibition
# Summary of the method: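 Recombinant human AChE (50 mU/mL) preincubated with compound 30 min at room temperature; acetylthiocholine plus DTNB then added, and thiocholine formation read colorimetrically after 10 min at room temperature. DMSO served as vehicle control.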
# Nuclear receptor subfamily 1 group I member 2 (Homo sapiens), sequence (O75469 whole entry, looked up): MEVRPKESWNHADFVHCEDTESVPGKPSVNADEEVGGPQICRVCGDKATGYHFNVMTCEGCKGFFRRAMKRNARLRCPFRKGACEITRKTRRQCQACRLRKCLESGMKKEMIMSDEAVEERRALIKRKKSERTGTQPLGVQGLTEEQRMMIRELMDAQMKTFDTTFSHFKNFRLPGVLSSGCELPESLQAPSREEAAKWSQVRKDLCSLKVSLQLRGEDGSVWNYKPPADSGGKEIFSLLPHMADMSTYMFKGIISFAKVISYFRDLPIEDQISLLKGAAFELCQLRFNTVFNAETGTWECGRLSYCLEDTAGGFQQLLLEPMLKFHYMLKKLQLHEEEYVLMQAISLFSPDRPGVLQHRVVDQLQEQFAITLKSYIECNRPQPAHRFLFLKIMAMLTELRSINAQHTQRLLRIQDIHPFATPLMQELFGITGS
# Acetylcholinesterase (Homo sapiens), sequence (P22303 whole entry, looked up): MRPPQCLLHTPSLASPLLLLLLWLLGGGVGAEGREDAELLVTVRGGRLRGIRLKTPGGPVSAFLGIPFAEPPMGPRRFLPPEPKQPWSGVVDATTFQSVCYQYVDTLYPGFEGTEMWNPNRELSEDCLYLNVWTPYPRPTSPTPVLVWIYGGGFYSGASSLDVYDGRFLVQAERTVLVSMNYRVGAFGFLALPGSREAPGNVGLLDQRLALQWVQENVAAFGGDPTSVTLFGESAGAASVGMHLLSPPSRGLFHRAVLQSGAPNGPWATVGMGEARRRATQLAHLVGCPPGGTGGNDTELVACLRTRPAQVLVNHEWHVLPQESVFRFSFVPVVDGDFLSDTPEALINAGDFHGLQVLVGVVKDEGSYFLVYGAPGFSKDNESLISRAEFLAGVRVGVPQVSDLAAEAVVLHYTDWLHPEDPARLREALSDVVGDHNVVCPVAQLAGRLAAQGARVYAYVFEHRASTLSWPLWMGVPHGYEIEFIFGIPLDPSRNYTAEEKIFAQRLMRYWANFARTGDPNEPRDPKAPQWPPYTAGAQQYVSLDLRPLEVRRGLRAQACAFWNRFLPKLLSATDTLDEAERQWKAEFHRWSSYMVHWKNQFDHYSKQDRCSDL
SMILES,Potency [1],Potency [2],Potency [3],Potency [4],Potency [5],Potency [6],Potency [7]
Cl/C=C\CCl,inactive,inactive,inactive,inactive,inactive,inactive,inactive
CCc1cc(C)cc(CC)c1-c1c(OC(=O)C(C)(C)C)n2n(c1=O)CCOCC2,inactive,27.3 µM (active),inactive,30.6 µM (active),inactive,inactive,inactive
N#C/C=C/C#N,inactive,50.8 µM (active),inactive,inactive,64 µM (active),inactive,inactive
CC(C)CC(C)Nc1ccc(Nc2ccccc2)cc1 (stereo not drawn),inactive,60.1 µM (active),inactive,67.4 µM (active),12 µM (active),inactive,inactive
COP(=O)(CCC(=O)NCO)OC,inactive,inactive,inactive,inactive,inactive,inactive,inactive
Cc1cc(C)c(C2=C(OC(=O)CC(C)(C)C)C3(CCCC3)OC2=O)c(C)c1,inactive,inactive,inactive,inactive,inactive,inactive,inactive
O=c1ssc(Cl)c1Cl,inactive,27.3 µM (active),inactive,inactive,27.3 µM (active),inactive,inactive
COc1ccc(OC)c(CC(C)N)c1 (stereo not drawn),inactive,inactive,inactive,inactive,inactive,inactive,inactive
COc1cc(C=O)cc2c1[C@H](COC(N)=O)[C@]1(OC(C)=O)ON2C[C@H]2[C@@H]1N2C(C)=O,193 nM (active),61.1 µM (active),61.1 µM (active),2.73 µM (active),inactive,inactive,inactive
C[As+](C)(C)CC(=O)[O-],inactive,inactive,inactive,inactive,inactive,inactive,inactive
C=COCCCl,inactive,inactive,inactive,inactive,inactive,inactive,inactive
COS(=O)(=O)c1ccc(C)cc1,inactive,inactive,inactive,inactive,inactive,inactive,inactive
FC(Cl)(Cl)Cl,inactive,inactive,inactive,inactive,inactive,inactive,inactive
CC(=O)C(Cl)(Cl)Cl,inactive,14.8 µM (active),inactive,18.7 µM (active),23.5 µM (active),inactive,inactive
CCc1ccccc1C,inactive,inactive,inactive,inactive,inactive,inactive,inactive
CCCN(CCC)CCc1c[nH]c2ccccc12,inactive,inactive,inactive,inactive,inactive,inactive,inactive
BrCBr,inactive,inactive,inactive,inactive,inactive,inactive,inactive
Cn1cc(C2=C(c3cn(C4CCN(Cc5ccccn5)CC4)c4ccccc34)C(=O)NC2=O)c2ccccc21,inactive,10.6 µM (active),inactive,10.6 µM (active),inactive,inactive,inactive
N#C/C=C/c1ccccc1,inactive,inactive,inactive,inactive,inactive,inactive,inactive
Oc1ccccc1Br,inactive,inactive,inactive,inactive,inactive,inactive,inactive
C[C@]12CC[C@H]3[C@@H](CCC4=CC(=O)CC[C@@]43C)[C@@H]1CC[C@@H]2O,inactive,inactive,inactive,inactive,27.1 µM (active),inactive,inactive
N#CNC#N,inactive,inactive,inactive,inactive,inactive,inactive,inactive
CCCCCCCCCCBr,inactive,inactive,inactive,inactive,inactive,inactive,inactive
CCCCOCN(C(=O)CCl)c1c(CC)cccc1CC,inactive,61.1 µM (active),inactive,inactive,2.73 µM (active),inactive,inactive
